# Rows were chosen to be rich in hits. Some 21% of all compounds tested hit in one or more screens of this group.
# NS1 function inh – blocks influenza NS1 protein function; Potency, µM (series often up to 46.1 µM), for inactives: at the top dose activity, positive = more growth; actives 0.4% (n = 270,000); calls by dose curve; further: potency means the concentration at half of the fitted maximal effect; actives are rising curves; nearly all actives have a fitted effect of over 50% in size
#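 OD600 was taken as the measure of yeast growth restored by compound in an NS1-expressing S. cerevisiae strain. Cells had been washed out of glucose medium and diluted 1:100 into galactose -URA medium, pH 6.0.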
# Pf growth 96h – inhibits malaria parasite growth, 96 h | actives 6.9% (n = 320,000) | P. falciparum luciferase reporter growth, 96 h | Potency, µM (series often up to 28.7 µM), for the others: top-dose activity change, negative = inhibition, usual class: inhibitors; further: potency means the concentration at half of the fitted maximal effect; on the % scale 0 is the no-effect control and ±100 the full control effect
#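 Luminescence readout: decreased luciferase signal marks inhibited growth of reporter-expressing P. falciparum in infected red cells (2% hematocrit, 0.05% parasitemia final), exposed to compound two generations (96 h, 37 C, 5% CO2).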
# SARS PLpro yeast – SARS-CoV PLP inhibition in yeast; Potency, µM (doses to about 32.9 µM), without a hit: at the highest dose activity, positive = growth rescue, actives largely listed as activators; S. cerevisiae expressing SARS-CoV PLpro, growth rescue; actives 0.19% (n = 330,000); AID 485353; calls by dose curve; further: potency means the concentration at half of the fitted maximal effect; 0% is about no effect; nearly all actives have a fitted effect of over 55% in size
# Shiga inhibitor – inhibitors of Shiga toxin in Vero cells | inhibition, % at 38.7 µM | actives 9.2% (n = 290,000) | AID 2315 | Vero cells, Shiga toxin protein synthesis inhibition reporter; in the data active means inhibition mostly above about 28%, no sharp cut-off; inactive means mostly below about 43%; further: 0% is about no effect
# Cycloheximide cs – counter-screen for Shiga toxin inhibitors: cycloheximide protein synthesis inhibition. cell reporter, cycloheximide protein synthesis inhibition counterscreen. max response, %. actives 12% (n = 300,000). AID 2314; in the data active means max response mostly above about 13%, no sharp cut-off; inactive means mostly below about 14%; further: read at 38.3 µM for the half of the compounds with a filed dose; 0% is about no effect
# Pf growth 48h – inhibits P. falciparum growth in the first generation, 48 h | Potency, µM (titrated, usually from 28.7 µM), without a hit: at the highest dose activity change, negative = inhibition, hits mostly inhibitors | actives 5.9% (n = 310,000) | P. falciparum luciferase growth in erythrocytes, 48 h | AID 504832; further: potency means the concentration at half of the fitted maximal effect; on the % scale 0 is the no-effect control and ±100 the full control effect
#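 Cell-based growth assay: transgenic P. falciparum expressing firefly luciferase, cultured in red cells within RPMI 1640 containing 0.5% w/v Albumax, 24 mM bicarbonate and gentamycin. A drop in luciferase activity indicates inhibition.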
# Numbers without * were called inactive; ? = inconclusive; . = no result shown; [ ] = remark or other dose. Unless noted, the call rests on the fitted dose curve; in most records, active means well fitted inhibition curve with a large enough effect; inconclusive means small, poorly fitted or top-dose-only effect, or another doubt; inactive means no such curve, though single readings can be large or run the other way.
SMILES,NS1 function inh,Pf growth 96h,SARS PLpro yeast,Shiga inhibitor,Cycloheximide cs,Pf growth 48h
Cc1csc(NC(=O)CSc2nnc(CCNC(=O)c3cccs3)n2C)n1,0.3%,?,-1.2%,9.3,5.6,?
COc1ccc(NC(=O)CN(C)C(=O)Cc2ccc(-c3ccccc3)cc2)cc1,.,?,-1.2%,.,.,?
Cc1ccc(C(=O)OCC(=O)c2c[nH]c3ccccc23)cc1S(=O)(=O)N1CCOCC1,.,?,-3.6%,.,.,?
Cc1nn(-c2ccc(F)cc2)c(Cl)c1/C=C/C(=O)N1CCNC(=O)C1,.,13.1µM*,-1.2%,27.2,10.0,-22.9%
Cc1ccc(-n2c(O)c(C=Nc3ccccc3N)c(=O)[nH]c2=O)cc1C,-4.1%,47.4%[5.75 µM],-3.2%,67.2*,45.6*,123.5%
CC(C)CCNC(=O)C12CN(Cc3ccccc3)CC1C(c1cccc([N+](=O)[O-])c1)=NO2 (stereo not given),-23.9%,?,-2.1%,3.8,1.9,?
CCCN1C/C(=C/c2cccc([N+](=O)[O-])c2)C(=O)/C(=C/c2cccc([N+](=O)[O-])c2)C1,10.8%,?,-1.6%,-7.0,19.3,14.7µM*
Cc1sc2ncnc(NCC(c3ccco3)N3CCCC3)c2c1C (stereo not given),1.7%,8.28µM*,11.7%,14.1,-0.9,10.4µM*
CN(C)c1cc(N/N=C/c2ccc(Cl)cc2)nc(N(C)C)n1,.,-16.9%,-13.1%,43.9,10.8,?
CCCN(CCC)S(=O)(=O)c1ccc(C(=O)Nc2nc3c(s2)CCc2ccccc2-3)cc1,-4.8%,?,-7.0%,-7.3,-1.9,-18.8%
CCSc1nnc(NC(=O)/C=C/c2ccco2)s1,.,?,0.6%,116.7*,30.1*,102.6%
Cc1ccc(-c2nn(-c3ccccc3)cc2/C=C/C(=O)Nc2nccs2)cc1,-9.0%,?,-20.3%,4.3,-5.3,?
Cc1ccc(OCCCCN2CCCCC2)cc1,10.4%,-21.2%,0.7%,-0.6,1.0,50.4%
COc1cc(-c2ccc3oc(-c4cccc(C)c4)c(C#CC4(O)CCCCC4)c3c2)cc(OC)c1OC,.,.,6.4%,.,.,.
Cc1cc(C)n(C(=O)N(c2ccccc2)c2ccccc2)n1,-1.7%,3.8%,0.7%,1.5,-1.6,-4.3%
Cc1[nH]c2ccc(Br)cc2c(=S)c1C/C=C/Cl,-0.8%,8.28µM*,-0.8%,12.3,-3.0,?
CCCCCn1c(=N)n(CC(O)COc2ccccc2OC)c2ccccc21 (stereo not given),3.8%,?,-25.9%,-2.8,-6.5,4.65µM*
Cc1nnc(SCC(=O)N/N=C/c2ccc(-c3ccc(C)c(Cl)c3)o2)s1,7.4%,?,-12.2%,39.6,17.4*,17.5%
C/C(=N/NC(=O)CNC(=O)COc1cccc(C)c1)c1ccc(Cl)cc1,-5.1%,-12.3%,0.3%,-5.8,-1.4,1.8%
Cc1cccc(Nc2nc3c(s2)CCCC3)c1,14.0%,?,-23.6%,122.2*,68.2*,96.5%
CC(=O)c1c(C)[nH]c(C(=O)OCc2cccc(Cl)c2)c1C,.,20.7%,-5.6%,81.9*,35.5*,-5.6%
O=C(c1ccc2nc[nH]c2c1)N1CCN(c2ncc(C(F)(F)F)cc2Cl)CC1,7.9%,?,-5.3%,10.1,-1.6,39.1%
CCc1ccc(Nc2nc(N3CCOCC3)nc(N3CCOCC3)n2)cc1,0.8%,9.28µM*,-3.6%,-8.8,-5.8,-25.8%
O=C(NNc1ccc([N+](=O)[O-])cc1)c1ccccc1F,-48.0%,43.1%,-3.7%,21.2,25.1*,16.2%
c1ccc2oc(SCc3cn4ccccc4n3)nc2c1,-44.8%,-18.5%,-12.5%,65.1*,52.5*,96.9%
SMILES,NS1 function inh,Pf growth 96h,SARS PLpro yeast,Shiga inhibitor,Cycloheximide cs,Pf growth 48h
COc1cc([N+](=O)[O-])ccc1NC(=O)CSc1nncn1-c1cccnc1,3.7%,14.7%,6.0%,-9.0,-4.9,-10.4%
Oc1ccccc1NCC(O)Cn1ccc2ccccc21 (stereo not given),-54.2%,1.6%,-11.0%,21.2,5.4,?
CN(Cc1ccccc1)C(=O)CN1CCN(C(c2ccccc2)c2ccccc2)CC1,-6.1%,10.4µM*,0.5%,-12.8,-2.4,-32.6%[5.75 µM]
Cc1cc(C)n2nc(CC(=O)NCc3ccc(F)cc3)nc2n1,1.6%,-19.8%,2.5%,-3.2,-3.3,-6.5%
CC(=O)C1CCCN(C(=O)c2ccc3oc(CCc4ccccc4)nc3c2)C1 (stereo not given),-0.1%,3.4%,-20.0%,89.2*,36.5*,72.3%
CCOC(=O)Cc1csc(NC(=O)CCC(=O)O)n1,-1.0%,-0.9%,0.9%,-9.6,5.4,-13.9%
NC(=O)c1ccc([N+](=O)[O-])cc1Cl,.,10.7µM*,.,.,.,?
Oc1cccc(-c2nc3ccc4ccccc4c3c3c2CCC3)c1,-146.7%,-11.2%,-43.6%,127.1*,59.0*,.
O=C(CCC(=O)N(CC(=O)NC1CCCC1)c1ccccc1F)Nc1nccs1,-2.3%,?,0.5%,-8.1,-4.2,-0.1%
O=C(CCNS(=O)(=O)c1ccc2c(c1)CCC(=O)N2)Nc1ccc2c(c1)OCCO2,0.2%,?,-3.6%,55.6*,29.4*,30.7%
CCOC(=O)c1sc2nc(CC(=O)OC)nc(NCc3ccco3)c2c1C,-34.6%,-23.3%,-5.3%,7.0,-2.4,2.62µM*
CCCn1c(N2CCN(C(=O)Nc3ccc(Cl)cc3)CC2)nc2ccccc21,0.1%,-10.7%,-0.8%,12.5,-1.7,?
CCOc1ccc(C(=O)NCC(=O)NCC2CCCCC2)cc1OCC,8.6%,-8.8%,-1.4%,-5.5,-3.6,-2.0%
CCOc1ncccc1C(=O)Nc1cccc(Cl)c1Cl,-3.7%,14.4%,0.2%,-5.4,-1.9,-26.6%
COc1ccccc1Nc1nc(N2CCOCC2)nc(N2CCOCC2)n1,2.1%,10.4µM*,-5.5%,12.5,-10.7,?
COc1cc(/C=C2\SC(=S)N(Nc3ccccc3)C2=O)ccc1O,-8.9%,1.1%,-12.2%,62.1*,50.9*,46.0%
COC(=O)C(NS(=O)(=O)CCl)C(C)C (stereo not given),.,.,.,-0.3,-5.6,.
O=C(Nc1cccnc1Cl)c1cccc(S(=O)(=O)N2CCOCC2)c1,16.0%,10.6%,-5.0%,-11.1,-2.6,10.6%
C/C(=N\N1CCN(c2ccc(Cl)cc2)CC1)c1cccs1,5.8%,26.7%,-1.1%,20.1,-2.2,5.7%
CC(=O)C1(O)Cc2c(O)c3c(c(O)c2C(OC2CC(N)C(O)C(C)O2)C1)C(=O)c1c(O)cccc1C3=O (stereo not given),.,0.849µM*,.,.,.,1.51µM*
S=C1NC2(CCS1)Oc1ccccc1C1CC(c3ccccc3)=NN12 (stereo not given),2.4%,?,0.3%,70.4*,32.8*,?
Cc1n[nH]c(=O)c2c(NC(=O)CSc3ccccc3Cl)oc(C)c12,.,-12.4%,-0.4%,.,.,32.4%
Clc1ccccc1Cn1nnc2c(Nc3ccccc3)ncnc21,-13.7%,?,-1.2%,79.2,15.6*,-8.4%
CC1(C)Cc2c(c(N3CCCC3)nc3sc(C(=O)Nc4ccccc4)c(N)c23)CO1,23.4%,13.1µM*,-3.8%,79.7*,40.6*,14.7µM*
CC(C)n1c(=S)[nH]c2c1c(=O)[nH]c(=O)n2C,-0.8%,12.5%,-0.7%,33.9,-4.7,1.0%
O=c1c2ccccc2[nH]c(=S)n1CCCN1CCN(C2CCCCC2)CC1,2.3%,.,0.3%,-7.3,-1.3,13.1µM*

# From PubChem BioAssay
